Pol beta inh-1: blocks human DNA polymerase beta activity. Pol beta primer extension/strand displacement, fluorescence kinetic. Potency, µM (titrated, usually from 114 µM), without a hit: at the highest dose activity change, negative = inhibition, most hits filed as inhibitors. hit rate 1.3% among 340,000. AID 485314; further: potency means the concentration at half of the fitted maximal effect; on the % scale 0 is the no-effect control and ±100 the full control effect
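Preincubation: enzyme (10 nM) with compound, 15 min, RT. Reaction: substrate added to 50 nM final. Reads: 0 and 10 min. Analysis: normalized, Hill fit.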
Pol kappa inh: inhibitors of human DNA polymerase kappa; hit rate 0.53% among 400,000; Potency, µM (top dose mostly 107 µM), for the others: top-dose activity, negative = inhibition, usual class: inhibitors; purified Pol kappa, fluorescent DNA synthesis assay, 10 min; Q9UBT6; further: potency means the concentration at half of the fitted maximal effect; on the % scale 0 is the no-effect control and ±100 the full control effect
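First, compounds were pin-transferred onto 10 nM Pol kappa. After 15 min at room temperature, substrate was added to 50 nM final. Fluorescence was then measured kinetically at 0 and 10 min.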
WRN inhibitor: blocks human WRN helicase; WRN helicase unwinding, fluorescent forked duplex, kinetic; Potency, µM (top dose mostly 114 µM), for inactives: at the top dose activity change, negative = inhibition, hits mostly inhibitors; hit rate 0.46% among 360,000; further: potency means the concentration at half of the fitted maximal effect; on the % scale 0 is the no-effect control and ±100 the full control effect; nearly all actives have a fitted effect of over 55% in size
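WRN at 20 nM final was preincubated with compound for 15 min at room temperature; reaction started with 100 nM forked duplex oligonucleotide carrying fluorophore and quencher plus 2 mM ATP (final). Unwinding followed kinetically by red fluorescence (ex 525/em 598 nm).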
Pol iota inh: DNA polymerase iota (human) inhibition | Potency, µM (series often up to 115 µM), inactives show top-dose activity, negative = inhibition, actives largely listed as inhibitors | Q9UNA4 | hit rate 1% among 390,000 | Pol iota fluorescent replication assay, 10 min | AID 588590; further: potency means the concentration at half of the fitted maximal effect
Target sequence (Q9UNA4 whole entry, looked up): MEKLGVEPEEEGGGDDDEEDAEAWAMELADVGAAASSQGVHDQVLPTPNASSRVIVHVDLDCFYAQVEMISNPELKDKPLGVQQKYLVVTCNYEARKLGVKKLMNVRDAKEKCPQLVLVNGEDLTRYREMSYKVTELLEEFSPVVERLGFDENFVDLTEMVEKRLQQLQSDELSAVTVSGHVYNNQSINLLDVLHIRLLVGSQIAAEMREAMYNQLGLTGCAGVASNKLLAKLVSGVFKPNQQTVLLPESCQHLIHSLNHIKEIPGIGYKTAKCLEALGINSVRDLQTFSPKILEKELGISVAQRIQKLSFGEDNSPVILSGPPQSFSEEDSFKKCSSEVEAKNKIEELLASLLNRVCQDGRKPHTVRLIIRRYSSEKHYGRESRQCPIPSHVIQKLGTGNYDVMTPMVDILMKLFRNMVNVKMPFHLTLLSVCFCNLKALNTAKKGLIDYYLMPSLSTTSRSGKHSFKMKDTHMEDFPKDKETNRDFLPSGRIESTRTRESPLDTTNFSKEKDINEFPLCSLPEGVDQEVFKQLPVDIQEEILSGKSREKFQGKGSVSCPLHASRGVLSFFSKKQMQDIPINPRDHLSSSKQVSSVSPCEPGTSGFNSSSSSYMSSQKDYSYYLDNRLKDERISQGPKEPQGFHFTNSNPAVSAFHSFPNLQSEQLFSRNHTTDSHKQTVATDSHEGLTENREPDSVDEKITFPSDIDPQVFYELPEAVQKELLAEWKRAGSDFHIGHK
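Fluorescent replication assay read twice, at 0 min and 10 min after adding 50 nM (final) substrate. Enzyme (10 nM) and compounds were first incubated 15 min at room temperature; enzyme-free buffer wells were negative controls.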
FEN1 inhibitor: blocks human flap endonuclease 1; P39748; Recombinant FEN1 flap cleavage, fluorescence, 15 min; Potency, µM (titrated, usually from 114 µM), for inactives: at the highest dose activity change, negative = inhibition, actives largely listed as inhibitors; hit rate 0.35% among 390,000; further: potency means the concentration at half of the fitted maximal effect; on the % scale 0 is the no-effect control and ±100 the full control effect; nearly all actives have a fitted effect of over 65% in size
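FEN1 at 10 nM, compound pretreatment for 15 min (room temperature), 50 nM final substrate to initiate; endpoint reads at 0 and 15 min; DMSO-only plates used as vehicle background.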
POLH inh: inhibitors of human DNA polymerase eta. Potency, µM (top dose mostly 114 µM), without a hit: top-dose activity change, negative = inhibition, usual class: inhibitors. recombinant Pol eta, fluorescent DNA replication assay. AID 588591. hit rate 1.2% among 390,000; further: potency means the concentration at half of the fitted maximal effect; on the % scale 0 is the no-effect control and ±100 the full control effect
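Pol eta (10 nM) was preincubated with compounds for 15 min at room temperature, after which fluorescent replication substrate (50 nM final) was added to start the reaction. Fluorescence was read kinetically at 0 and 10 min.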
Pol beta inh-2: Inhibitors of human DNA polymerase beta, hit validation; Potency, µM, most hits filed as inhibitors; AID 540280; hit rate 87% among 250; Pol beta primer extension/strand displacement, fluorescence kinetic; shares compounds with Pol beta inh-1; calls by dose curve; further: potency means the concentration at half of the fitted maximal effect
Klenow counter: inhibits Klenow fragment polymerase in counter-screen | shares compounds with Pol beta inh-1 | Klenow exo- polymerase counter-screen, fluorescent DNA substrate | activity change, negative = inhibition, % at 57.1 µM | 250 tested, under 10 active | AID 540300
HIV RT inh: inhibits HIV-1 reverse transcriptase in counter-screen | shares compounds with Pol beta inh-1 | HIV-1 RT polymerase activity, counter-screen | activity % (negative = inhibition, positive = activation), % at 57.1 µM | 250 tested, under 10 active | AID 540301
POLB valid: validation of human DNA polymerase beta inhibitors | shares compounds with Pol beta inh-1 | radiolabeled primer extension gel assay, phosphorimager | inhibition, % at 10 µM | hit rate 91% among 110 | AID 540325;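 active means inhibition at 10 µM of 30% or more; inconclusive means no clear call, values can overlap the other calls; inactive means inhibition at 10 µM under 30%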
The depositor's hits bear a star; ? = inconclusive; . = no result given; [ ] = remark or other dose. Only some compounds are listed: those with a hit (about 2.4% of all), similar ones and a draw of the others. Unless noted, the call rests on the fitted dose curve; in most records, active means well fitted curve in the direction sought with a large enough effect; inconclusive means small, poorly fitted or top-dose-only effect, or another doubt; inactive means no such curve, though single readings can be large; an effect the other way counts as inactive or inconclusive.

SMILES	Pol beta inh-1	Pol kappa inh	WRN inhibitor	Pol iota inh	FEN1 inhibitor	POLH inh	Pol beta inh-2	Klenow counter	HIV RT inh	POLB valid
COc1cccc2sc(Nc3nc(-c4ccncc4)cs3)nc12	?	-4%	-16%	28%	9%	-12%	.	.	.	.
C(=Nc1ccc(/C=C/c2ccnc3ccccc23)cc1)c1ccc2c(c1)OCO2	.	-72%	.	-26%	-33%	.	.	.	.	.
COCc1cc(C)nc2sc3c(c12)NC(c1ccc(O)cc1)N(c1ccc(OC)cc1)C3=O (stereo not drawn)	1%	-15%	.	-18%	0%	-18%	.	.	.	.
CC[C@@H]1Cn2c(c3nc(-c4cc(Cl)cc(Cl)c4Cl)nc-3n(C)c2=O)N1	.	3%[60.1 µM]	.	.	.	.	.	.	.	.
Cc1cc(C)c2cc(C#N)c(SCC(=O)NCc3ccco3)nc2c1	20µM*	-8%	-29%	?	-1%	?	28*	-4	5	86*
COc1cccc2c1C(=O)c1c(O)c3c(c(O)c1C2=O)C[C@](O)(C(=O)CO)C[C@@H]3O[C@H]1C[C@H](N)[C@@H](O)[C@H](C)O1	.	-2%[60.1 µM]	.	.	.	.	.	.	.	.
Cc1ccc(-n2nnc3c(=O)n(CC(=O)NCc4ccccc4)cnc32)cc1	10µM*	-18%	-17%	-24%	12%	-11%	?	11	29	50*
O=[N+]([O-])c1cc(CN2CCCC2)c2cccnc2c1O	1.8µM*	?	?	?	40µM*	3.2µM*	2.8*	-7	11	.
Cc1ccc(S(=O)(=O)N2CCCC2C(=O)OCc2ccco2)cc1 (stereo not drawn)	20µM*	-44%	?	25µM*	-16%	32µM*	32*	-37	6	51*
O=C(CSc1nc2scc(-c3ccco3)c2c(=O)n1-c1ccccc1)NCC1CCCO1 (stereo not drawn)	11µM*	-41%	-23%	40µM*	1%	?	?	-33	25	70*
Cc1cc(/C=C/c2ccc3cc(N(C)C)ccc3[n+]2C)c(C)n1-c1ccccc1	.	28µM*	.	.	.	.	.	.	.	.
CCCCc1nnc(SCCSc2nnc(CCCC)n2N)n1N	28%	-6%	7%	89µM*	0%	-10%	.	.	.	.
Cc1cc(SCC(=O)c2ccc(O)c(O)c2)nc2ccccc12	14µM*	50µM*	?	40µM*	-18%	11µM*	11*	-20	?	.
COc1ccc2c(c1)c1c(c(=O)n(-c3cc(Cl)ccc3C)c(=O)n1CC(=O)N1CCCC1)n2C	8%	-2%	.	51%	?	-11%	.	.	.	.
Cc1ccc(C(=O)NN2CC(O)=C(c3nc(-c4cccc([N+](=O)[O-])c4)cs3)C2=N)cc1	5µM*	-10%	-2%[57.1 µM]	?	-9%	-9%	?	-28	27	.
O=C(OCC(=O)N1CCN(C(=O)c2ccco2)CC1)c1cc(-c2ccco2)nc2ccccc12	3.2µM*	25µM*	50µM*	8.9µM*	?	32µM*	3.5*	-24	?	.
C=CCSc1nc(-c2ccccc2)c(C#N)c(=O)[nH]1	-6%	6%	-5%	75%	-11%	-7%	.	.	.	.
COc1cccc(NC(=O)CCc2nnc3n(CC(C)C)c(=O)c4ccccc4n23)c1	?	-1%	.	?	-6%	-10%	.	.	.	.
Cc1ccc2c(c1)c(=O)c1ccccc1n2CCCC(=O)Nc1ccc(Cl)c(Cl)c1	4%	1%	.	23%	-9%	-14%	.	.	.	.
CCc1ccc(OCCCCn2c(CCNC(=O)C3CCCCC3)nc3ccccc32)cc1	.	-6%	.	15%	-18%	.	.	.	.	.
CC1(OC(=O)c2cccs2)C(=O)C=C2C=C3CCCN3C=C2C1=O (stereo not drawn)	14µM*	11µM*	?	4.5µM*	?	22µM*	28*	9	21	.
Cn1c(SCC(=O)Nc2ccc3c(c2)oc2ccccc23)nnc1-c1ccccc1	2.2µM*	-12%	-7%[57.1 µM]	?	5%	-19%	?	-11	15	13
COc1ccc(Cc2nnc(NC(=O)Cc3cccs3)s2)cc1OC	8.9µM*	79µM*	?	?	-19%	6.3µM*	?	-25	42	.
Cc1ccc(O)c(C(=O)c2cnn(C(=O)COc3ccc(Cl)cc3)c2)c1	5.6µM*	-3%	-17%[57.1 µM]	14%	-10%	?	14*	-13	16	.
COc1ccc(/C=N/NC(=O)c2ccc(Br)o2)cc1Cn1cc([N+](=O)[O-])cn1	-21%	-2%	10%	27%	-6%	-3%	.	.	.	.
SMILES	Pol beta inh-1	Pol kappa inh	WRN inhibitor	Pol iota inh	FEN1 inhibitor	POLH inh	Pol beta inh-2	Klenow counter	HIV RT inh	POLB valid
C/C=C\C=C/C(=O)Nc1cccc(C2=NOC3(C2)C[C@@H](C(N)=O)N(C(=O)c2ccc(Cl)cc2)C3)c1 (stereo partly drawn)	-10%	-2%	4%	4%	10%	-9%	.	.	.	.
O=C(CCc1nnc2ccc(NCc3ccco3)nn12)Nc1ccccc1F	?	-23%	-15%	?	12%	?	.	.	.	.
Cc1c(O)c2c(c(C(=O)/C=C/c3ccccc3)c1O)OC(C)(C)C=C2	.	-20%	.	-24%	-26%	.	.	.	.	.
O=C(Nc1cc(S(=O)(=O)Nc2ccc(Cl)cc2)ccc1O)c1ccc(S(=O)(=O)N2CCCCCC2)cc1	5.6µM*	-21%	?	?	-10%	?	22*	-16	11	67*
O=C1NC(=O)/C(=C/c2ccco2)N1	.	3%	.	50%	0%	-9%	.	.	.	.
COc1ccc([C@@H]2CC(=O)c3c(O)cc(O[C@@H]4O[C@H](CO[C@@H]5O[C@@H](C)[C@H](O)[C@@H](O)[C@H]5O)[C@@H](O)[C@H](O)[C@H]4O)cc3O2)cc1	.	14%[60.1 µM]	.	.	.	.	.	.	.	.
O=C(COC(=O)C1CCN(S(=O)(=O)c2cc([N+](=O)[O-])ccc2Cl)CC1)Nc1ncc(Cl)cc1Cl	8.9µM*	79µM*	?	?	-18%	8.9µM*	28*	-11	-23	86*
